This is a sample that favours compounds with a hit; in the whole collection about 11% have one here.
CBFb RUNX1 block: inhibitors of human CBF-beta and RUNX1 interaction | 230,000 tested, under 10 active | AlphaScreen CBFb-His/RUNX1-biotin binding, biochemical | Q01196+Q13951 | Potency, µM (series often up to 59.8 µM), without a hit: at the top dose activity, negative = inhibition, actives largely listed as inhibitors; further: % of control where 0% means no effect
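Proteins preincubated together for 20 min at RT before compound addition; 15 min later, nickel and streptavidin beads were added and left 90 min prior to AlphaScreen measurement.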
ALDH1A1 block: blocks purified human ALDH1A1 activity; hit rate 7.3% among 220,000; Purified ALDH1A1, NADH fluorescence, propionaldehyde substrate; P00352; AID 1030; Potency, µM (highest dose often 75.3 µM), inactives show at the top dose activity, negative = inhibition, hits mostly inhibitors; active means well fitted inhibition curve with a large enough effect, not every such curve was filed as active; inconclusive means small, poorly fitted or top-dose-only effect, or another doubt; inactive means no such curve, though single readings can be large or run the other way;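 further: potency means the concentration at half of the fitted maximal effect; plate controls were no enzyme wells and a reference inhibitor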
Target sequence (P00352 whole entry, looked up): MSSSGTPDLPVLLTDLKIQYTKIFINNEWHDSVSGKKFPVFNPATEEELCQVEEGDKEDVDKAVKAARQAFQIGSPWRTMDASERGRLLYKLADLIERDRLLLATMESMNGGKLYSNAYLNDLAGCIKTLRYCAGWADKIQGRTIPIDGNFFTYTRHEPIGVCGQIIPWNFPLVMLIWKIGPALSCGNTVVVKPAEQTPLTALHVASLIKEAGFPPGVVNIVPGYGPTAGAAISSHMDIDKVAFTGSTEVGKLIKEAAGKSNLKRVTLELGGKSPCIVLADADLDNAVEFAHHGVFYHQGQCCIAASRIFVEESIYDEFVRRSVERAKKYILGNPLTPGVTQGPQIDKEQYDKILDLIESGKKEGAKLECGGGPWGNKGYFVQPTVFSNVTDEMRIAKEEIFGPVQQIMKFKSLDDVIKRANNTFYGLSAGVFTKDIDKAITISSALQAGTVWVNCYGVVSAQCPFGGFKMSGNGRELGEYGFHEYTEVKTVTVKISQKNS
PNC inhibitor: blocks assembly of the perinucleolar compartment; PC3M PTB-GFP, PNC prevalence imaging, 16 h; stronger effect = lower value; activity change (PNC), negative = inhibition, % at 10 µM; hit rate 3.1% among 140,000;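 active means readout at or below -70, meaning at least 70% loss of cells showing the perinucleolar compartment, a nuclear body marking cancer cells; inconclusive means readout between -30 and a set limit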;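 further: plate controls were DMSO wells for no effect and camptothecin positive control wells for full effect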
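Compounds are pinned in duplicate onto adhered PC3M cells stably expressing GFP-tagged PTB and incubated 16 h at 37 C. Cells are then fixed, nuclei stained with Hoechst, and PNC-positive cells counted.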
HTT aggregate: reduces HttQ103-GFP aggregates in PC12 cells | PC12 HttQ103-GFP aggregates, Acumen cytometry, 40 h | Potency, µM (doses to about 46.1 µM), without a hit: at the highest dose activity change, negative = inhibition, usual class: inhibitors | hit rate 1.1% among 220,000; further: potency means the concentration at half of the fitted maximal effect; on the % scale 0 is the no-effect control and ±100 the full control effect; nearly all actives have a fitted effect of over 60% in size
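Inducible Q103 Huntingtin exon 1–GFP PC12 line, 1500 cells/well in phenol red free DMEM with 5% equine and 5% calf serum. Tebufenozide 100 nM induced expression; compounds titrated; aggregates quantified by cytometry.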
HPGD block: inhibitors of human 15-hydroxyprostaglandin dehydrogenase (HPGD). P15428. purified HPGD, NADH fluorescence kinetic, PGE2 substrate. Potency, µM, inactives show top-dose activity change, negative = inhibition, actives largely listed as inhibitors. hit rate 4.3% among 150,000. AID 894; active means well fitted inhibition curve with a large enough effect, not every such curve was filed as active; inconclusive means small, poorly fitted or top-dose-only effect, or another doubt; inactive means no such curve, though single readings can be large or run the other way; further: potency means the concentration at half of the fitted maximal effect; on the % scale 0 is the no-effect control and ±100 the full control effect
Target sequence (P15428 whole entry, looked up): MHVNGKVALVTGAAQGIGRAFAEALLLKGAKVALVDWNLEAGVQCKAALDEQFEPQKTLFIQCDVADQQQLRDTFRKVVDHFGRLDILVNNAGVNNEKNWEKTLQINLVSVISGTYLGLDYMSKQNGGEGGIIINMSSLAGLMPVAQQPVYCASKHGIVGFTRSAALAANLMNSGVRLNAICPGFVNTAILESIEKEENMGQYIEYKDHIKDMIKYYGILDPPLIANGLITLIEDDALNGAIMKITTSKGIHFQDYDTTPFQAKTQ
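20 nM HPGD preincubated 15 min at room temperature with compound in 50 mM Tris-HCl pH 8, 0.01% Tween 20. Started with 1 mM NAD+ and 30 uM prostaglandin E2; NADH fluorescence (360/450 nm) read 5 times over 30-s intervals, last minus first.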
HTT ATP protect: Huntington cell model cytoprotection by ATP luminescence | Potency, µM (highest dose often 56.4 µM), without a hit: cytoprotection (ATP increase), most hits filed as activators | PC12 HTT-Q103 induced, cytoprotection, ATP luminescence, 40 h | hit rate 0.14% among 230,000 | AID 1471; further: potency means the concentration at half of the fitted maximal effect; % of control where 0% means no effect; nearly all actives have a fitted effect of over 45% in size
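PC12 cells stably carrying ecdysone-inducible Htt exon 1 (Q103)–GFP were induced with 100 nM tebufenozide (final) alongside library compounds in a dose series. Cytoprotection was scored as retained ATP by ATPlite luminescence.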
An asterisk follows results filed as active; u = inconclusive; x = no result shown; [ ] = remark or other dose. Unless noted, the call rests on the fitted dose curve; in most records, active means well fitted curve in the direction sought with a large enough effect; inconclusive means small, poorly fitted or top-dose-only effect, or another doubt; inactive means no such curve, though single readings can be large; an effect the other way counts as inactive or inconclusive.

SMILES | CBFb RUNX1 block | ALDH1A1 block | PNC inhibitor | HTT aggregate | HPGD block | HTT ATP protect
Cc1ccc(C2C=C(c3ccccc3OC(F)F)Nc3ncnn32)cc1 (configuration not stated) | 7.3% | u | u | -12.4% | u | -17.4%
COC(=O)c1sccc1-n1cccc1C(=O)NCc1ccccc1 | 1.0% | 4.4% | u | 3.6% | -7.7% | -3.8%
CC(C)(C)c1cnnn1-c1ccc(-c2csc(N)n2)cc1 | -0.3% | 17.8µM* | 32.8 | 6.2% | -28.4% | -5.3%[10 µM]
CCc1cc(C(=O)c2ccc(C)cc2)c(NC(=O)CCl)s1 | -9.1% | 2.51µM* | -10.5 | 26.0% | -15.6% | 3.1%[10 µM]
CCOC(=O)CNC(=O)CSc1nnc(NC(=O)c2ccccc2Cl)s1 | 5.8% | 4.6% | x | 13.5% | x | -35.8%[10 µM]
CCn1c(/C(C#N)=N/O)nc2ccccc21 | 5.1% | 20µM* | u | -3.1% | 35.5µM* | x
CCN(CC)c1ccc(/C=N/NC(=O)c2ccc(O)cc2)cc1 | 12.6% | u | x | x | u | -162.2%
CSCCC(=O)Nc1nc(-c2ccccn2)cs1 | x | 28.2µM* | x | -14.7% | x | -16.1%
CN1CCc2c(sc3c2C(=O)NC(c2cn(Cc4ccccc4)c4ccccc24)N3)C1 (configuration not stated) | -24.1% | u | -103.5* | u | u | 0.6%[10 µM]
Cc1ccccc1/C=C\C1=NCCN1 | x | x | x | x | x | 16.4%[1.9 µM]
Cc1ccccc1Nc1oc(-c2ccccc2)nc1-c1cccc2ccccc12 | -3.7% | 25.1µM* | x | x | -1.6% | 13.8%
C/C(=N\NC(=O)CSCc1ccc([N+](=O)[O-])cc1)c1ccccc1O | -5.0% | -6.6% | 6.7 | 10µM* | -17.7% | x
O=C1CC(N2CCN(c3ccc(S(=O)(=O)N4CCOCC4)cc3)CC2)C(=O)N1Cc1ccccc1 (configuration not stated) | 3.3% | -6.9% | u | -21.0% | -2.8% | -0.2%[0.074 µM]
C=CCC(C)(O)/C=C/c1ccccc1 (configuration not stated) | 1.5% | 1.1% | x | x | -10.1% | 6.5%
S=c1[nH]nc(-c2ccccn2)n1/N=C/c1ccco1 | u | x | x | -9.3%[9.22 µM] | x | -0.2%[10 µM]
CC(NC(=O)C1CCN(S(=O)(=O)c2cc([N+](=O)[O-])ccc2Cl)CC1)c1ccccc1 (configuration not stated) | 6.6% | u | -15.6 | 0.3% | -6.4% | 0.1%[10 µM]
O=C(Cn1c2c(sc1=O)C1c3ccccc3OCC1CS2)Nc1ccc(Cl)c(Cl)c1 (configuration not stated) | -0.5% | 25.1µM* | 55.9 | 2.82µM* | -15.2% | 3.8%[10 µM]
O=C(O)C1=C(CSc2nnnn2CS(=O)(=O)O)CS[C@@H]2[C@H](NC(=O)[C@H](O)c3ccccc3)C(=O)N12 | x | x | x | 19.2% | x | 2.0%
COc1cccc([C@@H]2Oc3ccc(Br)cc3[C@H](O)[C@H]2O)c1 | -9.5% | -0.8% | x | x | -13.7% | -9.1%
COc1cc(C(=O)NNC(=O)NC2CCCCC2)cc(OC)c1OC | 4.4% | 6.2% | -119.9* | 5.6% | -0.7% | 28.5%[10 µM]
COC(=O)c1cn(C(=O)c2ccccc2)c2ccccc12 | -4.3% | 6.31µM* | x | -7.4%[9.22 µM] | x | -13.6%[10 µM]
O/N=C1\CC/C(=N\O)c2nn(-c3ccccc3Cl)nc21 | 5.6% | -7.6% | -19.5 | u | -7.1% | -21.1%
C=CCNC(=O)/C(=C\C=C\c1ccccc1)NC(=O)c1ccc(OCCCC)cc1 | -7.8% | 4.3% | -104.8* | -10.2% | -19.2% | u
C/C(=N\Nc1ccc([N+](=O)[O-])cc1)c1ccc(-n2nncc2C)cc1 | 9.3% | -12.9% | -17.4 | 6.0% | 8.91µM* | 5.6%[10 µM]
O=C(O)c1cccc(NC(=S)N/N=C/c2ccccn2)c1 | -9.2% | 20µM* | x | 3.3% | x | -78.6%
SMILES | CBFb RUNX1 block | ALDH1A1 block | PNC inhibitor | HTT aggregate | HPGD block | HTT ATP protect
COc1ccc(-n2c(C)cc(C(=O)CN3C(=O)c4ccccc4C3=O)c2C)cc1 | -7.1% | u | u | 3.4% | -10.9% | 29.4%[10 µM]
CCn1cc(C(=O)NCc2ccc3c(c2)OCO3)c(=O)c2cc(S(=O)(=O)N(C)C)ccc21 | 6.8% | u | 8.6 | -6.8% | u | x
COCC(=O)Nc1ccc(S(=O)(=O)NCCc2ccccc2)cc1 | 4.9% | -11.0% | -106.5* | -24.7% | -7.8% | 11.2%
CN(C)S(=O)(=O)c1cccc(NC(=O)COC(=O)c2ccc(Br)o2)c1 | 4.4% | 3.4% | 109.4 | 4.1% | 0.1% | -7.9%
C=C(C)C(O)/C=C/C=C/c1ccccc1 (configuration not stated) | 10.9%[13.1 µM] | -13.4%[13.5 µM] | x | x | x | u
Cc1ccc2nc(NC(=O)CSc3nnc(C)c(=O)n3N)sc2c1 | -1.0% | u | 14.4 | 5.1% | -3.9% | 7.9%[10 µM]
COc1ccc(CN2C(=O)c3c(c(C)n(C)c3C)C2C(=O)NC2CCC(C)CC2)cc1 (configuration not stated) | 2.9% | 0.794µM* | x | 18.3% | x | -26.3%
CCOc1ccc(/C=C2/SC(=S)N(C(C(=O)O)c3ccccc3)C2=O)cc1OCC (configuration not stated) | u | u | x | 3.3% | x | 42.2%[10 µM]
CC(=O)c1c(C)[nH]c(C(=O)OCC(=O)Nc2cc(S(=O)(=O)N3CCCC3)ccc2Cl)c1C | -10.1% | 9.4% | -107.7* | -12.4% | -8.7% | 1.5%[1.9 µM]
O=C(O)c1nnsc1-c1ccc(-c2snnc2C(=O)O)cc1 | x | 3.98µM* | x | x | -21.7% | 0.6%[10 µM]
S=C1NC(c2ccccc2)=CC(c2ccccc2)N1 (configuration not stated) | -12.2% | 0.891µM* | x | -9.2% | x | -18.2%
Cc1cc(O)ccc1Nc1nc2ccccc2nc1Nc1ccc(O)cc1C | -27.1% | 22.4µM* | 31.8 | 24.6% | -16.4% | -2.4%
COc1ccc(O[C@H]2C=C[C@@H](c3ccccc3)O[C@H]2COC(=O)CC/C(C)=N\O[C@@H](C)c2cc(-c3c(C)cc(C)cc3C)no2)cc1 | 15.6%[13.1 µM] | 9.3%[13.5 µM] | x | x | x | u
COc1cc(-c2[nH]ncc2CN2CCN(c3cccc(C)n3)CC2)cc(OC)c1OC | -0.3% | x | x | 12.6%[9.22 µM] | x | 22.1%[10 µM]
COc1ccc2[nH]cc(CCNc3ncncc3-c3ccc(C(=O)N(C)C)cc3)c2c1 | x | 7.2% | x | x | x | u

Compound activity deposited in PubChem BioAssay by National Center for Advancing Translational Sciences (NCATS).
